Screens deposited in PubChem BioAssay by National Center for Advancing Translational Sciences (NCATS).
DT40 TDP1 CPT: qHTS for Inhibitors of human tyrosyl-DNA phosphodiesterase 1 (TDP1): qHTS in cells in presence of CPT | chicken DT40 Tdp1-/-;hTDP1 cells + 20 nM CPT, ATP luminescence, 48 h | Potency, µM (series often up to 46.2 µM), without a hit: top-dose activity change, negative = growth inhibition, hits mostly inhibitors | hit rate 12% among 420,000 | AID 686979, 2013; also: potency is read from the fitted curve at half-maximal effect; % is scaled to controls: 0 for no effect and ±100 for the full control effect; nearly all actives have a fitted effect of over 55% in size
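Chicken DT40 Tdp1-/- cells stably complemented with human TDP1 were seeded at 400 cells/well in medium containing 20 nM camptothecin, exposed to pin-transferred compounds, and grown at 37 °C for at least 48 hr. Viability was read as ATP luminescence.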
TDP1 cell noCPT: qHTS for Inhibitors of human tyrosyl-DNA phosphodiesterase 1 (TDP1): qHTS in cells in absence of CPT; DT40 Tdp1-/- hTDP1 cells, no CPT, ATP luminescence, 48 h; Potency, µM (top dose mostly 46.2 µM), without a hit: top-dose activity change, negative = growth inhibition, usual class: inhibitors; hit rate 15% among 420,000; also: potency is read from the fitted curve at half-maximal effect; % is scaled to controls: 0 for no effect and ±100 for the full control effect; nearly all actives have a fitted effect of over 55% in size
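Chicken DT40 Tdp1-/- cells stably complemented with human TDP1 were seeded at 400 cells/well with DMSO in place of 20 nM camptothecin. After compound pinning, cells grew at least 48 hr at 37 °C; viability read by CellTiter-Glo luminescence.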
MCF10A rerep: A quantitative high throughput screen for small molecules that induce DNA re-replication in MCF 10a normal breast cells | MCF 10A DNA re-replication, Hoechst nuclear intensity, 48 h | Potency, µM (doses to about 46.1 µM), for inactives: top-dose activity, positive = re-replication, most hits filed as activators | hit rate 2.9% among 350,000; also: potency is read from the fitted curve at half-maximal effect; % of control where 0% means no effect; nearly all actives have a fitted effect of over 50% in size
Chronic BCR inh: qHTS Assay to Find Inhibitors of Chronic Active B-Cell Receptor Signaling; ABC-DLBCL IkBa-CBG/CBR reporter, luminescence ratio, 4 h; Potency, µM (top dose mostly 46.1 µM), without a hit: top-dose activity change, negative = inhibition, hits mostly inhibitors; hit rate 0.05% among 340,000; AID 493014, 2011; active = well fitted inhibition curve with a large enough effect in the signal ratio, with a control signal flat, not every such curve was filed as active; inconclusive = small, poorly fitted or top-dose-only effect, or effect the other way, or a change in a side signal; the % refers to the signal ratio;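 also: potency is read from the fitted curve at half-maximal effect; plate controls were basal doxycycline-induced cells for no effect and cells given 10 µM MG132 for full effect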
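Concentration-response series (up to 46 uM) were applied to TMD8 dual-reporter cells for 4 h at 37C with doxycycline. Green/red ratio, after filter-overlap correction, defined %Activity; red signal alone was normalised to basal cells and zero luminescence.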
IL-1B inflam inh: qHTS for Inhibitors of Inflammasome Signaling: IL-1-beta AlphaLISA Primary Screen. THP-1 LPS/ATP IL-1B secretion, AlphaLISA, 16 h; stronger effect = lower value. activity change, % at 57.5 µM. hit rate 4.7% among 360,000. AID 743279, 2014; in the data active = activity change below about -50%; inconclusive = mostly about -30% to -49%; also: % is scaled to controls: 0 for no effect and ±100 for the full control effect
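THP-1 cells pretreated 1 hr with compounds (up to 57.5 uM final), then stimulated with LPS (250 ng/mL final) plus ATP (1.25 mM final); secreted IL-1B measured by AlphaLISA after 16 hr, decreased signal indicating inhibition.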
SW480 rerep: A quantitative high throughput screen for small molecules that induce DNA re-replication in SW480 colon adenocarcinoma cells; SW480 DNA re-replication, Hoechst DNA content imaging, 48 h; Potency, µM (series often up to 46.1 µM), without a hit: at the top dose re-replication activation, usual class: activators; AID 624297, 2012; hit rate 1.8% among 340,000; also: potency is read from the fitted curve at half-maximal effect; % of control where 0% means no effect; nearly all actives have a fitted effect of over 55% in size
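Hoechst fluorescence of nuclei (405 nm excitation, 500-530 nm emission) measured by plate-scanning imager after 48 hr compound exposure at 37 C; re-replication scored as increased number of nuclei with elevated intensity.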
The depositor's hits bear a star; [ ] = remark or other dose. Sampled rows, rich in hits. Any-hit rate of the full collection: about 19%. Unless noted, calls follow the shape of the dose curve; as a rule, active = well fitted curve in the direction sought with a large enough effect; inconclusive = small, poorly fitted or top-dose-only effect, or another doubt; inactive = no such curve, though single readings can be large; an effect the other way counts as inactive or inconclusive.

`COc1ccc(OCCn2nnc3sc4c(c3c2=O)CCCC4)cc1` gave DT40 TDP1 CPT -24% and TDP1 cell noCPT -12%.
Cc1cccc(OCC(=O)Nc2ccccc2N2CCN(C(=O)C(C)C)CC2)c1C was read as DT40 TDP1 CPT 21µM*, TDP1 cell noCPT inconclusive, MCF10A rerep 5%, Chronic BCR inh 5%, IL-1B inflam inh 50 and SW480 rerep -6%.
`COc1ccc(N(C(=O)c2ccco2)C(C(=O)NC2CCCC2)c2ccc(N3CCOCC3)cc2)c(OC)c1` (stereo unspecified) gave DT40 TDP1 CPT inconclusive, TDP1 cell noCPT inconclusive, MCF10A rerep 11%, Chronic BCR inh -2%, IL-1B inflam inh -11 and SW480 rerep -7%.
COCCNC(=S)N(C)[C@H]1C[C@H]2c3cc(-c4ccccc4)ccc3CCN2C(=O)[C@H]1[C@H](C)O was read as DT40 TDP1 CPT inconclusive, TDP1 cell noCPT 9.2µM* and IL-1B inflam inh 4.
`COc1ccc(S(=O)(=O)N(C)C[C@@H]2OCCCC[C@H](C)Oc3ccc(NC(=O)Nc4ccc(C(F)(F)F)cc4)cc3C(=O)N([C@H](C)CO)C[C@H]2C)cc1` gave DT40 TDP1 CPT 19%, TDP1 cell noCPT 7.3µM* and IL-1B inflam inh -14.
Fc1ccc2c(c1)C(c1ccncc1)=NNC(c1ccccc1)=N2 was read as DT40 TDP1 CPT -20%, TDP1 cell noCPT inconclusive, MCF10A rerep -4%, Chronic BCR inh inconclusive, IL-1B inflam inh -4 and SW480 rerep -3%.
CCCCCn1c(=O)[nH]c2cc(C(=O)N3CCN(c4cccc(Cl)c4)CC3)ccc2c1=O was read as DT40 TDP1 CPT 10µM* and TDP1 cell noCPT inconclusive.
For S=C(NCCC1=CCCCC1)NCc1ccco1 the results were DT40 TDP1 CPT 16µM*, TDP1 cell noCPT 10µM*, MCF10A rerep -3%[9.22 µM], Chronic BCR inh 4%, IL-1B inflam inh -16 and SW480 rerep -3%.
For Cn1c(CCN2CCN(c3ccccn3)CC2)nc2cc(NC(=O)COc3ccc(Cl)cc3)ccc21 the results were DT40 TDP1 CPT 18µM*, TDP1 cell noCPT 4.1µM*, MCF10A rerep 3%, Chronic BCR inh 1%, IL-1B inflam inh -5 and SW480 rerep 7.3µM*.
Screening COc1cccc(NC(=O)c2sc3nc(C)c(C(=O)Nc4ccc(C)cc4C)c(-c4ccccc4Cl)c3c2N)c1 returned DT40 TDP1 CPT -24% and TDP1 cell noCPT inconclusive.
`Cc1ccc(S(=O)(=O)N(c2nc(NC(C)C)nc(NC(C)C)n2)n2cnnc2)cc1` gave DT40 TDP1 CPT -3%, TDP1 cell noCPT inconclusive, MCF10A rerep 0%, Chronic BCR inh 7%, IL-1B inflam inh -2 and SW480 rerep -13%.
For O=C(c1ccc(CS(=O)Cc2ccccc2Cl)o1)N1CCN(c2ccccn2)CC1 (stereo unspecified) the results were DT40 TDP1 CPT inconclusive, TDP1 cell noCPT 16µM*, MCF10A rerep 4%, Chronic BCR inh -10%, IL-1B inflam inh 42 and SW480 rerep -6%.
N#Cc1cc(Cl)c(N2CCOCC2)cc1C#N was read as DT40 TDP1 CPT -15%, TDP1 cell noCPT -29%, MCF10A rerep 3%, Chronic BCR inh 8%, IL-1B inflam inh -17 and SW480 rerep -5%.
Screening CCC(=O)N1CCCc2cc(S(=O)(=O)N3CCC(C(=O)Nc4ccccc4CC)CC3)ccc21 returned DT40 TDP1 CPT 26µM* and TDP1 cell noCPT inconclusive.
`CC12CCC(=O)C=C1CCC1C3CC(O)C(O)(C(=O)CO)C3(C)CC(O)C12F` (stereo unspecified) gave DT40 TDP1 CPT 5%, TDP1 cell noCPT 4%, MCF10A rerep 0%, IL-1B inflam inh inconclusive and SW480 rerep -5%.
O=C(NCc1ccccc1)C(c1ccccc1)N(Cc1ccc2c(c1)OCO2)C(=O)Cc1cccs1 (stereo unspecified) was read as DT40 TDP1 CPT inconclusive, TDP1 cell noCPT 23µM*, MCF10A rerep inconclusive, Chronic BCR inh 8%, IL-1B inflam inh -26 and SW480 rerep 5%.
CN(Cc1ccccc1)CC1C2CCC(C2)C1O (stereo unspecified) was read as DT40 TDP1 CPT -16%, TDP1 cell noCPT -6%, MCF10A rerep 1%, IL-1B inflam inh -6 and SW480 rerep -1%.
Cc1ccc(CNC(=O)CNC(=S)N(Cc2ccccc2)Cc2cccnc2)cc1 was read as DT40 TDP1 CPT inconclusive, TDP1 cell noCPT 26µM*, MCF10A rerep 26%, Chronic BCR inh 3%, IL-1B inflam inh inconclusive and SW480 rerep 9%.
Screening CC(C)[N+]1(C)[C@@H]2CC[C@H]1CC(OC(=O)[C@@H](CO)c1ccccc1)C2 (stereo partly specified) returned DT40 TDP1 CPT 5% and TDP1 cell noCPT 0%.
For COC(=O)c1c(NC(=O)c2ccco2)sc(C(=O)Nc2ccc(F)cc2)c1C the results were DT40 TDP1 CPT inconclusive, TDP1 cell noCPT 23µM*, MCF10A rerep -1%, Chronic BCR inh 3%, IL-1B inflam inh 34 and SW480 rerep -5%.
Screening O=C(C[n+]1cccc(/C=N/O)c1)NC(=O)Nc1ccccc1 returned DT40 TDP1 CPT -9% and TDP1 cell noCPT 6%.
Screening Cc1nc2ccccc2n1CC(O)COCC1CC=CCC1 (stereo unspecified) returned DT40 TDP1 CPT 15µM*, TDP1 cell noCPT 10µM*, MCF10A rerep inconclusive, Chronic BCR inh -31%, IL-1B inflam inh inconclusive and SW480 rerep 0%.
For COc1ccc(-c2csc(C(O)c3ccc(F)c(OC)c3)n2)cn1 (stereo unspecified) the results were DT40 TDP1 CPT 16µM*, TDP1 cell noCPT 23µM* and IL-1B inflam inh -16.
